Reference: PubChem BioAssay (Tox21)
Records with an inconclusive call do not appear. Activity calls are given as the source filed them. Unless noted, calls follow the shape of the full dose curve.

What was measured:
[1] = Nuclear factor erythroid 2-related factor 2/antioxidant responsive element (Nrf2/ARE) small molecule agonists: qHTS cell viability counter screen in human keratinocytes (AID 1919968; active = well fitted cell-killing curve with a large enough effect in the repeat runs; also: nearly all actives have a fitted effect of over 55% in size; also: potency is read from the fitted curve at half-maximal effect)
Outline: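 Fluorescence read-out from CellTiter-Fluor after 1 h at 37 C. Wells held HaCaT-derived ARE-luciferase reporter cells (1,500/well) treated 23 h with DMSO-dissolved compounds. Run in the same wells as the luciferase agonist read.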

[2] = Nuclear factor erythroid 2-related factor 2/antioxidant responsive element (Nrf2/ARE) small molecule agonists: luciferase reporter gene qHTS assay in human keratinocytes (AID 1919969); also: nearly all actives have a fitted effect of over 35% in size; also: potency is read from the fitted curve at half-maximal effect
[3] = biological target: Gonadotropin-releasing hormone receptor (Homo sapiens) (UniProt P30968); assay: Human gonadotropin-releasing hormone receptor (GnRHR) small molecule agonists, calcium flux assay in GnRHR-HEK293 cells (AID 1920063); also: nearly all actives have a fitted effect of over 35% in size
Outline: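 Calcium-dye fluorescence, Ex/Em=480/540, recorded every 1 sec over 3 min after compound addition to GnRHR-HEK293 cells. Cells had been seeded 18 hours earlier and dye-loaded for 1 hour at 37 C. Fifteen concentrations, triplicates.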

[4] = G protein-coupled receptor (GPCR) small molecule agonists, calcium flux assay: HEK293 wild type cell line counter screen (AID 1920065)
Outline: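 Agonist mode; 18 h seeding at 37 C, 1 h dye load at 37 C; compounds pinned from DMSO, ATP as positive control; kinetic fluorescence 480/540 nm, 3 min, 1 s reads; 15 concentrations, triplicate.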

[5] = p53 small molecule agonists, cell-based qHTS assay with human liver microsomes (AID 1963577)
Outline: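 p53RE-bla reporter cells were pre-incubated 5 h at 37 C, then treated with compounds plus human liver microsomes (0.5 mg/mL final) and NADPH (0.5 mg/mL final) for 16 h at 37 C. Beta-lactamase activity was read by LiveBLAzer fluorescence after 2 h at room temperature.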

[6] = p53 small molecule agonists, cell-based qHTS assay with rat liver microsomes (AID 1963578)
Outline: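 p53RE-bla cells were exposed to compounds together with rat liver microsomes (0.5 mg/mL final) and NADPH (0.5 mg/mL final) for 16 h at 37 C, then read by LiveBLAzer beta-lactamase fluorescence after 2 h at room temperature.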

[7] = p53 small molecule agonists, cell-based qHTS assay with human liver microsomes: qHTS cell viability counter screen (AID 1963579); also: nearly all actives have a fitted effect of over 45% in size
Outline: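 p53RE-bla cells (4,000/well) were pre-incubated 5 h at 37 C, then given compounds in DMSO plus human liver microsomes (0.5 mg/mL final) and NADPH (0.5 mg/mL final) for 16 h at 37 C. Viability was read by CellTiter-Glo luminescence.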

[8] = p53 small molecule agonists, cell-based qHTS assay with rat liver microsomes: qHTS cell viability counter screen (AID 1963580); also: nearly all actives have a fitted effect of over 45% in size
Outline: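 Luminescent ATP readout (CellTiter-Glo, 30 min at room temperature) reports viability of p53RE-bla HCT-116 cells after 16 h at 37 C with test compounds under metabolic activation by rat liver microsomes and NADPH at 0.5 mg/mL final each.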

[9] = p53 small molecule agonists, cell-based qHTS assay (AID 1963582; active = well fitted activation curve with a large enough effect in the signal ratio in the repeat runs, not every such curve was filed as active; the % refers to the signal ratio)
Outline: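 Fluorescence intensity read-out of a beta-lactamase reporter under a p53 response element. Cells were exposed to DMSO-dissolved compounds for 16 h at 37 C, then developed with FRET substrate for 2 h at RT.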

[10] = biological target: 5-hydroxytryptamine receptor 2A (Homo sapiens) (UniProt P28223); assay: 5-hydroxytryptamine receptor 2A (HTR2A) small molecule antagonists, cell-based qHTS assay (AID 1963586); also: nearly all actives have a fitted effect of over 45% in size; also: potency is read from the fitted curve at half-maximal effect
Outline: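 CHO cells stably expressing human HTR2A were plated for 18 h at 37 C, then loaded with calcium dye for 1 h. Compounds were preincubated 5 min at room temperature before DOI (4 nM solution) was added. Kinetic fluorescence was read for 3 min.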

[11] = biological target: 5-hydroxytryptamine receptor 2A (Homo sapiens) (UniProt P28223); assay: 5-hydroxytryptamine receptor 2A (HTR2A) small molecule agonists, cell-based qHTS assay (AID 1963587); also: nearly all actives have a fitted effect of over 30% in size
Outline: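 HTR2A-CHO cells, plated 18 h at 37 C/5% CO2, dye-loaded 1 h at 37 C; compounds in DMSO added by pin tool (agonist mode). Intracellular calcium flux read as kinetic fluorescence on FDSS over 2 min at 1 s intervals.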

[12] = biological target: Muscarinic acetylcholine receptor M1 (Homo sapiens) (UniProt P11229); assay: Cholinergic receptor muscarinic 1 (CHRM1) small molecule antagonists, cell-based qHTS assay (AID 1963588); also: nearly all actives have a fitted effect of over 40% in size
Outline: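 Compounds were tested at 15 concentrations in three independent runs. Dye-loaded CHRM1-CHO cells were exposed 5 min at room temperature before stimulation by acetylcholine added at 50nM. Intracellular calcium was read kinetically on FDSS for 3 min.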

[13] = biological target: Muscarinic acetylcholine receptor M1 (Homo sapiens) (UniProt P11229); assay: Cholinergic receptor muscarinic 1 (CHRM1) small molecule agonists, cell-based qHTS assay (AID 1963589); also: nearly all actives have a fitted effect of over 35% in size
Outline: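 Calcium flux read-out: kinetic fluorescence at 1 sec intervals after pin-tool compound addition to dye-loaded CHRM1-CHO cells (human M1). Agonist mode; 15 concentrations tested in triplicate independent runs.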

[14] = cAMP Responsive Elements (CRE) small molecule agonists, cell-based qHTS assay (AID 1963590)
Outline: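 Beta-lactamase reporter readout: LiveBLAzer B/G FRET substrate, 2 h at room temperature, added after 3 h compound treatment of CRE-bla HEK 293T cells at 37 C/5% CO2.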

[15] = cAMP Responsive Elements (CRE) small molecule antagonists, cell-based qHTS assay (AID 1963591; active = well fitted inhibition curve with a large enough effect in the signal ratio in the repeat runs, not every such curve was filed as active; the % refers to the signal ratio)
Outline: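 HEK293T CRE-bla; 18 h preincubation; compound pin-transfer; NKH477 0.25 uM final, 3 h, 37 C; LiveBLAzer FRET substrate 2 h RT.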

[16] = biological target: Beta-2 adrenergic receptor (Homo sapiens) (UniProt P07550); assay: Adrenergic beta2 receptor (ADRB2) small molecule antagonists, cell-based qHTS assay (AID 1963592); also: nearly all actives have a fitted effect of over 50% in size; also: potency is read from the fitted curve at half-maximal effect
Outline: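 Assay format: CHO-ADRB2 cells, 18-20hr seeding at 37C/5% CO2, then compound plus 1nM isoproterenol agonist mix for 0.5hr RT. Homogeneous time-resolved fluorescence cAMP detection after 1hr, expressed as 665/615 nm ratio.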

[17] = biological target: Beta-2 adrenergic receptor (Homo sapiens) (UniProt P07550); assay: Adrenergic beta2 receptor (ADRB2) small molecule agonists, cell-based qHTS assay (AID 1963593);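 also: CHO cells stably overexpressing human ADRB2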
Outline: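 CHO cells stably over-expressing ADRB2 were plated overnight at 37C, then dosed with compounds plus a stimulation mix containing 100uM IBMX and 25uM Ro-20-1724 for 0.5hr at room temperature. cAMP was measured by HTRF competition, 1hr.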

[18] = biological target: D(2) dopamine receptor (Homo sapiens) (UniProt P14416); assay: Dopamine D2 receptor (DRD2) small molecule agonists, cell-based qHTS assay (AID 1963594); also: nearly all actives have a fitted effect of over 35% in size
Outline: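 HEK293 cells stably expressing DRD2 were cultured 24 h at 37 C, then given Ro20-1724 (0.1 mM final) and compounds for 10 min at room temperature. NKH477 (200nM) was then added for 30 min. cAMP was read by HTRF.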

[19] = biological target: D(2) dopamine receptor (Homo sapiens) (UniProt P14416); assay: Dopamine D2 receptor (DRD2) small molecule antagonists, cell-based qHTS assay (AID 1963595; active = well fitted inhibition curve with a large enough effect in the signal ratio in the repeat runs, with a control signal flat; the % refers to the signal ratio; also: potency is read from the fitted curve at half-maximal effect)
Outline: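 Antagonism was scored as restored cAMP in HEK293-DRD2 cells. These cells were stimulated with 200 nM NKH477 and 12 nM quinpirole for 30 min at room temperature, in the presence of 0.1 mM Ro20-1724.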

[20] = p53 small molecule agonists, cell-based qHTS assay: qHTS cell viability counter screen (AID 1963581); also: nearly all actives have a fitted effect of over 45% in size
Outline: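 Cytotoxicity read-out: ATP-based luminescence (CellTiter-Glo, 30 min RT) measured in the same wells as the p53 reporter assay, HCT-116 p53RE-bla cells, 16 h compound exposure at 37 C.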

Measured: Potency

5-hydroxytryptamine receptor 2A (Homo sapiens), sequence (P28223 whole entry, looked up): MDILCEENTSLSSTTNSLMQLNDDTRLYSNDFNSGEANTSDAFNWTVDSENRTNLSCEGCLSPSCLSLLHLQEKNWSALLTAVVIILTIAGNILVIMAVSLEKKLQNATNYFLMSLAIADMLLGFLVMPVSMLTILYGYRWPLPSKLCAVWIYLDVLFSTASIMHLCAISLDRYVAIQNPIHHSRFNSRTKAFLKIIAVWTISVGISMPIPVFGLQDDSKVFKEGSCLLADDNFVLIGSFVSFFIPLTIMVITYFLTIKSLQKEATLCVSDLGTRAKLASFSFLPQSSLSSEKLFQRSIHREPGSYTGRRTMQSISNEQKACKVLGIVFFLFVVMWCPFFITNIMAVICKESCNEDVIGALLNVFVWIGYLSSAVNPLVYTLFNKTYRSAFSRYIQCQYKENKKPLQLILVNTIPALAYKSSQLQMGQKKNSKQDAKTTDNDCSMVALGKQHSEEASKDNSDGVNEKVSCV
Beta-2 adrenergic receptor (Homo sapiens), sequence (P07550 whole entry, looked up): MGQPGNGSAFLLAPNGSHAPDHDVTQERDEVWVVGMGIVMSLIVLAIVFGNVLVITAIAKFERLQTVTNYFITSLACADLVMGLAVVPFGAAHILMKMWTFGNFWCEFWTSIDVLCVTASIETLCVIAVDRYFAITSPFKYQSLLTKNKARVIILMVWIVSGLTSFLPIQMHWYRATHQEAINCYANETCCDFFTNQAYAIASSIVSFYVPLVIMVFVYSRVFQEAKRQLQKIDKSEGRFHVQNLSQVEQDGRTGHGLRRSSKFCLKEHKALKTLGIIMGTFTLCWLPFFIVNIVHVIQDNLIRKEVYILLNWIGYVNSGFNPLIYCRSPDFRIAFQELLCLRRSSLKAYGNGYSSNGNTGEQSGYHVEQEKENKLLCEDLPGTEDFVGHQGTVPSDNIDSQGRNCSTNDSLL
D(2) dopamine receptor (Homo sapiens), sequence (P14416 whole entry, looked up): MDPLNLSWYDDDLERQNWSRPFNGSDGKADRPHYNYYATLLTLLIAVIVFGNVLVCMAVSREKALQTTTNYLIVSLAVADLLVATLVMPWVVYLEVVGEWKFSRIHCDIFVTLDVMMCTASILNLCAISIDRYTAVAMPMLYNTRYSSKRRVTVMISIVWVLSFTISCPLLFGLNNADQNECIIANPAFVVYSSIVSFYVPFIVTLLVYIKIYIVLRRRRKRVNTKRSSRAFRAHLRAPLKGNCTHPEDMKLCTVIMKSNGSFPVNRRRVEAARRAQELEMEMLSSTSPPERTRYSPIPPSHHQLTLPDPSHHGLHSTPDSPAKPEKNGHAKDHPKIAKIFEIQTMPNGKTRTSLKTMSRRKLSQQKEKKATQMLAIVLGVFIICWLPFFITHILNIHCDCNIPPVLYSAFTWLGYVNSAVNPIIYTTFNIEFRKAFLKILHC
Gonadotropin-releasing hormone receptor (Homo sapiens), sequence (P30968 whole entry, looked up): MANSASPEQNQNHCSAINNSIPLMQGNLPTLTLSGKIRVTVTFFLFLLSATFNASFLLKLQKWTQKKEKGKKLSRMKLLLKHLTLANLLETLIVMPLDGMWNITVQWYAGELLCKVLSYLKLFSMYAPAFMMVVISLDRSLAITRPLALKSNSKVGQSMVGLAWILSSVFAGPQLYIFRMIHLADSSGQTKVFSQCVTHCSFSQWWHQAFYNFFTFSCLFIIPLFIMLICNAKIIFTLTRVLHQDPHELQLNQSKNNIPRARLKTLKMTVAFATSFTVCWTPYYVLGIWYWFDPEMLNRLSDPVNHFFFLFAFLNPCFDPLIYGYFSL
Muscarinic acetylcholine receptor M1 (Homo sapiens), sequence (P11229 whole entry, looked up): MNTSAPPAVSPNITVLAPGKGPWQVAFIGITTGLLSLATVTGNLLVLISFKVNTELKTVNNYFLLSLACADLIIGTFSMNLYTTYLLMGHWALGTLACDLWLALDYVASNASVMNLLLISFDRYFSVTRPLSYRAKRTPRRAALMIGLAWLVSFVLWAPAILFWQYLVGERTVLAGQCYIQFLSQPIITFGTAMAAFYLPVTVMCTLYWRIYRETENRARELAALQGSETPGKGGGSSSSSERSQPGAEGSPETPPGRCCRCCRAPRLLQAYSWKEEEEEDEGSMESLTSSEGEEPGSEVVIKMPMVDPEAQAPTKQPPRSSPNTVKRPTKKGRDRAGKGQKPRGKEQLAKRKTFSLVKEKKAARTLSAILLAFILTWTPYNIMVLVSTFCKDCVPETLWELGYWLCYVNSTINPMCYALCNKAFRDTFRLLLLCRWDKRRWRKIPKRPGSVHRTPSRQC

CCOC(=O)c1ccccc1O
not listed: [20]
inactive: all other assays above

C=CCc1ccccc1OCC(O)CNC(C)C (stereo unspecified)
not listed: [16] | [17] | [20]
inactive: all other assays above

CCCCCCCCCCCCOC(=O)c1ccc(O)cc1
active: [1] 43.6 µM
not listed: [11] | [17] | [18] | [20]
inactive: all other assays above

CCCCS
not listed: [9] | [17]
inactive: all other assays above

O=C(OCC1CO1)C1CCCCC1C(=O)OCC1CO1 (stereo unspecified)
active: [2] 68.7 µM
not listed: [9] | [14] | [15] | [17]
inactive: all other assays above

COc1ccc2nc(NC(=O)Nc3ccccc3)sc2c1
active: [2] 0.596 µM | [16] 11.9 µM
not listed: [12] | [17] | [20]
inactive: all other assays above

CCOc1nc2cccc(C(=O)O)c2n1Cc1ccc(-c2ccccc2-c2nn[nH]n2)cc1
not listed: [10] | [11] | [12] | [13]
inactive: all other assays above

CC(C)c1ccc(C#N)cc1
not listed: [12] | [20]
inactive: all other assays above

O=C(CCc1ccc(O)cc1)c1c(O)cc(O)cc1O
active: [2] 70.1 µM | [10] 38.4 µM
not listed: [7] | [9] | [14] | [17]
inactive: all other assays above

N#CSc1ccc(N)c([N+](=O)[O-])c1
active: [1] 43.5 µM | [2] 24.5 µM
not listed: [9] | [11] | [14] | [17] | [18] | [19]
inactive: all other assays above

N#CC1(N)CCCCC1
not listed: [9] | [17]
inactive: all other assays above

c1ccc(CNCCNCc2ccccc2)cc1
not listed: [7] | [9] | [15] | [17]
inactive: all other assays above

CCCCCCCCCC(=O)OCC
not listed: [17] | [20]
inactive: all other assays above

CN1CCN(CCCN2c3ccccc3Sc3ccc(C(F)(F)F)cc32)CC1
active: [1] 29.8 µM | [19] 0.0298 µM
inactive: [2] | [3] | [4] | [5] | [6] | [7] | [16] | [17] | [18]

O=[N+]([O-])c1ccc2[nH]ncc2c1
not listed: [7] | [14] | [15] | [17]
inactive: all other assays above
